Results as given in PubChem BioAssay (NCI).
This is part of a sample that, as a whole, favours compounds with a hit. Of some 83,000 tested, about 20% had one in any assay.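 Treatment: one concentration, 48 hours, 96-well format. Scoring: percent growth, with anything below 10 considered active.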 The source made the active and inactive calls.

What was measured:
Assay in all cases: NCI-60 one-dose screen, 48 h (100 = growth as untreated, 0 = no growth, -100 = all killed)
Conditions in all cases: 10 µM unless noted
SK-MEL-2 melanoma = system: SK-MEL-2 melanoma
EKVX NSCLC = system: EKVX NSCLC
SN12C renal = system: SN12C renal
UO-31 renal = system: UO-31 renal
TK-10 renal = system: TK-10 renal
ACHN renal = system: ACHN renal
CAKI-1 renal = system: CAKI-1 renal
A498 renal = system: A498 renal
CCRF-CEM leukemia = system: CCRF-CEM leukemia
MOLT-4 leukemia = system: MOLT-4 leukemia
SR leukemia = system: SR leukemia
RPMI-8226 leukemia = system: RPMI-8226 leukemia
OVCAR-8 ovarian = system: OVCAR-8 ovarian
OVCAR-5 ovarian = system: OVCAR-5 ovarian
OVCAR-4 ovarian = system: OVCAR-4 ovarian
SK-OV-3 ovarian = system: SK-OV-3 ovarian
IGROV1 ovarian = system: IGROV1 ovarian
HS 578T breast = system: HS 578T breast
NCI/ADR-RES ovarian = system: NCI/ADR-RES ovarian

Measured: growth

O=C(/C=C/c1cccc(C(F)(F)F)c1)Nc1cccc(C(F)(F)F)c1
inactive: SK-MEL-2 melanoma 76.8% | EKVX NSCLC 50.1% | SN12C renal 83.1% | UO-31 renal 47.7% | TK-10 renal 53.5% | ACHN renal 70.1% | CAKI-1 renal 34.1% | A498 renal 54.3% | CCRF-CEM leukemia 31.7% | MOLT-4 leukemia 35.8% | SR leukemia 68.6% | RPMI-8226 leukemia 24.4% | OVCAR-8 ovarian 33% | OVCAR-5 ovarian 95.4% | OVCAR-4 ovarian 47.7% | SK-OV-3 ovarian 79.3% | IGROV1 ovarian 53% | HS 578T breast 93% | NCI/ADR-RES ovarian 46.4%

COc1ccc(C2C(C#N)=C(/N=C/c3ccc(Cl)cc3)Oc3c2sc2c(C)cccc32)cc1 (configuration not stated)
active: SK-MEL-2 melanoma -12.9% | A498 renal -11.5% | HS 578T breast -4.66%
inactive: EKVX NSCLC 42.5% | SN12C renal 42.4% | UO-31 renal 37.1% | TK-10 renal 76.9% | ACHN renal 49.1% | CAKI-1 renal 39% | CCRF-CEM leukemia 18.7% | MOLT-4 leukemia 17% | SR leukemia 16.5% | RPMI-8226 leukemia 22.6% | OVCAR-8 ovarian 23.4% | OVCAR-5 ovarian 34.9% | OVCAR-4 ovarian 76.5% | SK-OV-3 ovarian 42.8% | IGROV1 ovarian 23.6% | NCI/ADR-RES ovarian 11.2%

O=S(=O)(Oc1ccc(-c2cn3ccoc3n2)cc1)c1cccc(C(F)(F)F)c1
inactive: SK-MEL-2 melanoma 104% | EKVX NSCLC 102% | SN12C renal 96.2% | UO-31 renal 93.1% | TK-10 renal 85.4% | ACHN renal 102% | CAKI-1 renal 86.9% | A498 renal 88.8% | CCRF-CEM leukemia 106% | MOLT-4 leukemia 103% | SR leukemia 100% | RPMI-8226 leukemia 94.4% | OVCAR-8 ovarian 101% | OVCAR-5 ovarian 103% | OVCAR-4 ovarian 102% | SK-OV-3 ovarian 117% | IGROV1 ovarian 106% | HS 578T breast 98.6% | NCI/ADR-RES ovarian 106%

CCn1c2ccc(/C=N/N(C)S(=O)(=O)CCN(C)C)cc2c2cc(/C=N/N(C)S(=O)(=O)CCN(C)C)ccc21
inactive: SK-MEL-2 melanoma 107% | EKVX NSCLC 94.7% | SN12C renal 33.3% | UO-31 renal 47.5% | TK-10 renal 142% | ACHN renal 70.2% | CAKI-1 renal 48.1% | A498 renal 85.3% | CCRF-CEM leukemia 19.4% | MOLT-4 leukemia 15.1% | RPMI-8226 leukemia 65.2% | OVCAR-8 ovarian 48.9% | OVCAR-5 ovarian 82.6% | OVCAR-4 ovarian 69.2% | SK-OV-3 ovarian 106% | HS 578T breast 76.8% | NCI/ADR-RES ovarian 54.7%
active: SR leukemia 2.12% | IGROV1 ovarian 2.68%

O=C(N/N=C/c1cc2ccccc2nc1Cl)c1cc(-c2nc3ccccc3[nH]2)nc2ccccc12
inactive: SK-MEL-2 melanoma 82.8% | EKVX NSCLC 93.5% | SN12C renal 99.9% | UO-31 renal 70.7% | TK-10 renal 91.7% | ACHN renal 89% | CAKI-1 renal 71.6% | A498 renal 54.6% | CCRF-CEM leukemia 87.8% | MOLT-4 leukemia 82.2% | SR leukemia 83.6% | RPMI-8226 leukemia 82.7% | OVCAR-8 ovarian 96.3% | OVCAR-5 ovarian 106% | OVCAR-4 ovarian 86.3% | SK-OV-3 ovarian 106% | IGROV1 ovarian 87.5% | HS 578T breast 108% | NCI/ADR-RES ovarian 93.3%

Cc1csc(/N=C(N)/N=C(\N)c2cccc(C#N)c2)n1
inactive: SK-MEL-2 melanoma 47.8% | EKVX NSCLC 82.8% | SN12C renal 92.3% | UO-31 renal 76.3% | TK-10 renal 168% | ACHN renal 84.9% | CAKI-1 renal 53.9% | A498 renal 69.4% | CCRF-CEM leukemia 82.7% | MOLT-4 leukemia 85.6% | SR leukemia 30.2% | RPMI-8226 leukemia 87.8% | OVCAR-8 ovarian 85.8% | OVCAR-5 ovarian 106% | OVCAR-4 ovarian 97.2% | SK-OV-3 ovarian 76.3% | IGROV1 ovarian 77.7% | HS 578T breast 83.1% | NCI/ADR-RES ovarian 58.3%

CC(C)Sc1nc(-c2ccccc2)c(C#N)c(N2CCOCC2)n1
inactive: SK-MEL-2 melanoma 128% | EKVX NSCLC 69.8% | SN12C renal 28.1% | UO-31 renal 17.9% | TK-10 renal 106% | CAKI-1 renal 52.1% | A498 renal 65.6% | CCRF-CEM leukemia 75.3% | MOLT-4 leukemia 93.5% | SR leukemia 78.9% | RPMI-8226 leukemia 90.7% | OVCAR-8 ovarian 69.3% | OVCAR-5 ovarian 59.8% | SK-OV-3 ovarian 86.8% | HS 578T breast 50% | NCI/ADR-RES ovarian 71.1%
active: ACHN renal -6.39% | OVCAR-4 ovarian 2.36% | IGROV1 ovarian 5.14%

Brc1cccc(-c2cc(-c3cnc4c(c3)OCCO4)n[nH]2)c1
inactive: SK-MEL-2 melanoma 52.1% | EKVX NSCLC 50.4% | SN12C renal 62.8% | UO-31 renal 51% | TK-10 renal 89.9% | ACHN renal 51.6% | CAKI-1 renal 51.8% | A498 renal 50.6% | CCRF-CEM leukemia 36.7% | MOLT-4 leukemia 34.1% | SR leukemia 13.4% | RPMI-8226 leukemia 26.2% | OVCAR-8 ovarian 46.4% | OVCAR-5 ovarian 72.3% | OVCAR-4 ovarian 82.5% | SK-OV-3 ovarian 77.1% | IGROV1 ovarian 45% | HS 578T breast 76.1% | NCI/ADR-RES ovarian 10.9%
